A selection: hits, their analogues and other compounds. The true share with any hit is near 7.3%.
VP16 counter: counter-screen for ROR gamma inhibitors: Gal4-VP16 reporter | AID 2546 | Drosophila S2 Gal4-VP16 UAS-luciferase, luminescence, 20 h | 310,000 compounds, 3.5% hits | Potency, µM (top dose mostly 53.6 µM), for the others: at the top dose activity, negative = inhibition, hits mostly inhibitors;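 note: Gal4-VP16 expression switched on by copper sulfate through the metallothionein promoter; nearly all actives have a fitted effect of over 50% in size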
Tau ThT inhib: tau fibrillization inhibition (ThT binding) | recombinant tau K18 P301L, heparin-induced fibrillization, ThT fluorescence | Potency, µM (doses to about 57.4 µM), for inactives: at the highest dose activity, negative = inhibition, most hits filed as inhibitors | 270,000 compounds, 2.1% hits | AID 1460; note: nearly all actives have a fitted effect of over 55% in size
Target sequence (P10636 561-689 P618L limits assumed): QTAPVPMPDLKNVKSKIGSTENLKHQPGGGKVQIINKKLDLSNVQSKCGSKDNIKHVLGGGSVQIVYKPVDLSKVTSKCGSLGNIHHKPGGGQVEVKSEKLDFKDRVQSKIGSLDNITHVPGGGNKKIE
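Heparin-induced (20 uM) aggregation of recombinant human K18 P301L tau, 15 uM unlabeled with 0.24 uM labeled, pH 7 acetate buffer, 6 hr at 37 C with compound. Fibrils quantified by 30 uM ThT fluorescence after 1 hr ambient incubation.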
Tau fluor cs: counter-screen for tau fibril formation inhibitors; tau K18 P301L (four-repeat tau fragment) Alexa594 fluorescence, heparin fibrillization; Potency, µM (top dose mostly 57.7 µM), without a hit: at the highest dose activity change, negative = decrease; 280,000 compounds, 0.93% hits; AID 1463; note: nearly all actives have a fitted effect of over 55% in size
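Human K18 P301L tau (15 uM unlabeled plus 0.24 uM Alexa 594-labeled, final) in 100 mM sodium acetate pH 7 was mixed with compound and 20 uM heparin and incubated 6 hr at 37 C.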
Tau fibril FP: inhibitors of human tau fibril formation; AID 1468; 280,000 compounds, 0.39% hits; Potency, µM (doses to about 57.7 µM), without a hit: at the highest dose activity, negative = inhibition, actives largely listed as inhibitors; P10636; K18 P301L tau heparin fibrillization, Alexa594 FP, 6 h; note: nearly all actives have a fitted effect of over 55% in size
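Read-out: fluorescence polarization of Alexa 594-labeled tau (0.24 uM), 555 nm excitation, 632 nm emission. Mixtures held 15 uM unlabeled K18 P301L, compound and 20 uM heparin, pH 7 acetate buffer, incubated 6 hr at 37 C.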
RORgamma inh: inhibitors of mouse ROR gamma transcriptional activity; P51450; Drosophila S2 Gal4-RORgamma UAS-luciferase reporter, 20 h; Potency, µM (doses to about 53.6 µM), for the others: at the highest dose activity change, negative = inhibition, most hits filed as inhibitors; 310,000 compounds, 5.4% hits; note: nearly all actives have a fitted effect of over 60% in size
Target sequence (P51450 whole entry, looked up, the tested form may be a part): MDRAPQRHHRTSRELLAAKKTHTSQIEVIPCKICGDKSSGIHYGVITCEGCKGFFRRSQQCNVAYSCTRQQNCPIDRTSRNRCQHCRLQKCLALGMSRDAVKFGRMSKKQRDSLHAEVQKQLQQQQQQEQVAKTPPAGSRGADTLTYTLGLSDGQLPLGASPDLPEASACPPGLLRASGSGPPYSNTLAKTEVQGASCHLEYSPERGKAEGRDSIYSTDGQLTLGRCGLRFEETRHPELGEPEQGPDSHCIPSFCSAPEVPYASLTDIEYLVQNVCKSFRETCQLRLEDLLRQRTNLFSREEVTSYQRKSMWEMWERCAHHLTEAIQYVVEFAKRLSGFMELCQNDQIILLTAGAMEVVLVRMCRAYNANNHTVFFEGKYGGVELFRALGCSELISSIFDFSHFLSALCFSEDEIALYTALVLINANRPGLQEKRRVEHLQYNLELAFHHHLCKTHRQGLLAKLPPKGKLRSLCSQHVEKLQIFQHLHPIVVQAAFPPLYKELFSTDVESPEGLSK
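Drosophila S2 cells stably expressing Gal4-DBD/mouse RORγ fusion under metallothionein promoter plus UAS-luciferase; compound 1 h, then 700 uM CuSO4 induction for 20 h at ambient temperature; inhibition read as reduced luminescence.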
An asterisk follows results filed as active; ? = inconclusive; . = not tested or not shown; [ ] = another dose, or the depositor's remark. Calls come from the whole dose curve; as a rule, active = well fitted curve in the direction sought with a large enough effect; inconclusive = small, poorly fitted or top-dose-only effect, or another doubt; inactive = no such curve, though single readings can be large; an effect the other way counts as inactive or inconclusive. % is set by controls: 0 for no effect and ±100 for the full control effect; potency is the fitted concentration of half-maximal effect.

SMILES | VP16 counter | Tau ThT inhib | Tau fluor cs | Tau fibril FP | RORgamma inh
COCCCNC(=S)N(Cc1ccccc1)Cc1ccccc1 | ? | -3.7% | -9.9% | 2.3% | 15.8µM*
Cc1cc(-c2ccccc2)nc(N/N=C/c2ccccc2)n1 | ? | . | . | . | 14.1µM*
O=C1S/C(=C\c2ccc(O)c([N+](=O)[O-])c2)C(=O)N1c1ccccc1Cl | -18.1% | 6.31µM* | ? | -4.6% | -44.2%
CCCC1S/C(=N/N=C/c2cccs2)NC1=O (configuration not stated) | 0.398µM* | -17.2% | -8.8% | 2.1% | 0.224µM*
O=C(NCCc1ccc(Cl)cc1)c1ccc(CS(=O)(=O)Cc2ccccc2F)o1 | . | -12.5% | -19.6% | 0.1% | .
CCc1oc(C(=O)O)cc1COC | -4.2% | -1.1% | 0.5% | 6.2% | -10.7%
O=[N+]([O-])c1cccc2ccc(/C=C/c3cccc(Br)c3)nc12 | 2.8% | 9.8% | 2.5% | -4.4% | ?
CC1CCC(C(C)C)C(OC(=O)Cn2c(-c3ccc(F)cc3)[n+](C)c3ccccc32)C1 (configuration not stated) | 7.08µM* | -16.4% | -3.2% | 3.7% | ?
CC1CN(c2ccc(Cl)cc2)c2nc3c(c(=O)n(CC(=O)O)c(=O)n3C)n2C1 (configuration not stated) | . | -8.0% | -8.4% | 2.2% | .
COc1cccc(-c2cc(C(=O)Nc3nc4ccccc4s3)c3ccccc3n2)c1 | -23.9% | -15.1% | -23.6% | ? | ?
COCCNC(=S)N/N=C/c1ccc(N2CCOCC2)cc1 | 20µM* | 1.2% | -3.5% | -4.5% | ?
O=C(C1=C(O)/C(=C/c2ccc(O)cc2)CCC1)C(F)(F)F | ? | 28.2µM* | ? | ? | ?
COCC(=O)N1CCC2(CCCN(c3ccncc3)C2)CC1 | -3.2% | . | . | . | -2.5%
C=CCC(C)(O)c1ccc(OC)cc1 (configuration not stated) | -11.1% | -2.9% | -10.2% | -5.9% | 30.8%
Cc1nc(=S)c2ccccc2[nH]1 | ? | -5.5% | -6.5% | -6.5% | 10µM*
COc1cccc(Cn2c(=O)c(-c3cn(C)c4ccccc34)nc3cnc(N4CCNCC4)nc32)c1 | ? | . | . | . | 20µM*
Cc1cc(=O)[nH]c(SCCCOc2ccccc2Cl)n1 | ? | -3.6% | -3.5% | 5.5% | -9.2%
COc1cc(C)ccc1OCCSc1nc2ccc(NC(=O)c3cccs3)cc2s1 | . | 1.1% | 5.01µM*[quencher] | 10µM* | .
Cc1ccc(NC(=O)c2cc(-c3ccc(Br)s3)nc3ccccc23)cc1F | . | -2.3% | -11.3% | -18.8% | .
COc1cc(OC)cc(C(=O)OC/C(O)=C(\C#N)c2nc3ccccc3[nH]2)c1 | 17.8µM* | . | -17.6% | -9.9% | 6.31µM*
N=C1/C(=C/c2ccc(-c3cccc(C(=O)O)c3)o2)C(=O)N=C2SC(CC(=O)N3CCOCC3)=NN12 | -5.4% | . | . | . | 4.3%
COc1ccccc1C(=O)Nc1nnn(C)n1 | 1.9% | -4.0% | 1.3% | 1.3% | 0.9%
O=C(CCCSc1nc2ccccc2s1)NCc1ccco1 | 11.2µM* | -9.6% | -10.0% | -3.2% | 14.1µM*
CCOc1ccc(NC(=O)NCCCN2CCN(c3ccc(OC)cc3)CC2)cc1 | . | ? | -26.3% | ? | .
Cc1cccc(C)c1NC(=S)N(c1ccccc1)C(C)C | -6.6% | 1.9% | -4.4% | 0.8% | -13.9%
SMILES | VP16 counter | Tau ThT inhib | Tau fluor cs | Tau fibril FP | RORgamma inh
COc1cccc(OCCSc2nc(N)cc(N)n2)c1 | 6.31µM* | ? | -12.9% | -3.6% | 7.94µM*
O=S(=O)(c1ccc(Cl)c(NC(=S)N/N=C/c2ccc(O)cc2)c1)N1CCOCC1 | 6.31µM* | ? | ? | -3.7% | 10µM*
Cc1occc1C(=O)N1CCCC(CO)(Cc2ccc(F)cc2F)C1 (configuration not stated) | 2.4% | . | . | . | 0.3%
CCC(=O)N1CCc2cc(CNS(=O)(=O)c3cc(OC)ccc3OC)ccc21 | . | 1.7% | 3.4% | 0.0% | .
COc1ccc(Cl)cc1NC(=O)CSc1nccn1Cc1ccco1 | . | -8.5% | -22.1% | -12.5% | .
Cc1ccc2c(c1)c1c(n2C)C(C(N)=O)CCC1 (configuration not stated) | 1.8% | -13.0% | -3.2% | -5.8% | 2.7%
CCOC(=O)c1sc(N(Cc2ccccc2)C(=O)COC(=O)c2ccccc2O)nc1C | 0.4% | -12.5% | -20.7% | -6.8% | 2.6%
O=C(NC(=S)N1CCCC1)c1ccccc1 | 7.08µM* | . | . | . | 3.98µM*
CCN(CC)S(=O)(=O)c1cccc(-c2n[nH]c(=S)n2/N=C/c2ccc(OC(F)F)cc2)c1 | 12.6µM* | ? | ? | ? | -37.0%
CCCCc1cc(=O)oc2cc(OCC(=O)NCc3ccccn3)ccc12 | -22.1% | . | . | . | 15.0%
NC(=O)NCCC1=CCCCC1 | 6.9% | -10.8% | -1.4% | -4.9% | 0.2%
Cc1noc(C)c1C(=O)N1CCC[C@@]2(CCN(c3cccc(-c4ccccc4)c3)C2)C1 | 0.0% | . | . | . | 7.3%
Cc1cc([N+](=O)[O-])cc2c1NC(c1ccccn1)C1CC=CC21 (configuration not stated) | 2.8% | -10.2% | -11.9% | -4.6% | -2.7%
C=CCNC(=S)Nc1cc(Cl)ccc1OC | ? | 0.2% | -2.7% | -0.4% | 12.6µM*
CCOc1ccc(NC(=O)C2CCCN(S(=O)(=O)c3ccc(Br)s3)C2)cc1 (configuration not stated) | . | -7.5% | ? | ? | .
CCc1nnc2c(Nc3ccc(N(CC)CC)cc3C)nc3ccccc3n12 | . | ? | ? | 2.1% | .
CC(C)Oc1ccccc1NC(=O)CSc1nc2ccccc2c(=O)n1C | -19.5% | . | . | . | ?
COC(=O)[C@H]1C(OC)[C@@H](OC(=O)c2cc(OC)c(OC)c(OC)c2)C[C@@H]2CN3CCc4c([nH]c5cc(OC)ccc45)[C@H]3C[C@H]21 (some centres not stated) | -6.5% | 10µM* | ? | ? | -34.3%
O=C1CC(N2CCN(c3ccc(O)cc3)CC2)C(=O)N1c1ccc2c(c1)OCO2 (configuration not stated) | 5.4%[10 µM] | ? | -13.4% | -13.7% | -0.3%
CCCCOc1cccc(C(=O)NC(=S)Nc2ccc(Cl)c(C(=O)O)c2)c1 | -23.1% | -5.1% | 6.1% | 8.1% | 17.8%
Cc1ccc2c(c1)c1c3n2CCN(C(=O)CCl)C3CCC1 (configuration not stated) | 11.2µM* | . | . | . | 2.51µM*
CCN(CCCn1c(=S)[nH]c2ncccc2c1=O)c1ccccc1 | 3.98µM* | 11.8% | -9.2% | 1.1% | 1.41µM*
CCCS(=O)(=O)N1CC(=O)N(c2cc(C)cc(C)c2)C(C)(C(=O)NC2CCCCCC2)C1 (configuration not stated) | . | 1.0% | -0.7% | -3.7% | .
Cc1cccc(N2CCN(C(=O)c3oc(=O)c4ccccc4c3-c3ccccc3)CC2C)c1 (configuration not stated) | . | -16.8% | -20.6% | -3.3% | .
Cc1cccc(CS(=O)(=O)c2nnc([C@H](Cc3ccccc3)NC(=O)OC(C)(C)C)o2)c1 | 11.2µM* | -2.2% | -1.7% | -8.6% | 11.2µM*
CC(C)(C)c1ccc(/C=C2\SC(=O)N(CCNC(=O)c3cccc(S(=O)(=O)N4CCOCC4)c3)C2=O)cc1 | 2µM* | ? | -29.7% | 5.0% | ?
CCc1cc(OCCCSc2nc(C)cc(=O)[nH]2)ccc1Cl | 8.91µM* | ? | -11.1% | 4.1% | ?
Cc1cccc(-c2[nH]c(C(C)(C)C)nc2-c2ccc3c(c2)OCO3)n1 | 7.08µM* | . | . | . | 1.78µM*
CC(C)C1NC(=S)N(C2CCCCC2)C1=O (configuration not stated) | ? | -0.6% | -5.1% | 5.4% | 6.31µM*
CCC(C)c1ccc(NC(=S)NN2CCOCC2)cc1 (configuration not stated) | 4.47µM* | -4.4% | -15.2% | 5.0% | 2.24µM*

Bioassay records deposited in PubChem by National Center for Advancing Translational Sciences (NCATS).
